RORg inh – blocks mouse ROR gamma transcriptional activity; Potency, µM (highest dose often 53.6 µM), for inactives: top-dose activity change, negative = inhibition, actives largely listed as inhibitors; AID 2551; Drosophila S2 Gal4-RORgamma UAS-luciferase reporter, 20 h; 5.4% of 310,000 active; also: nearly all actives have a fitted effect of over 60% in size
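Compounds are pin-transferred onto Drosophila Schneider cells expressing a copper-inducible Gal4–ROR gamma transactivation domain fusion. After 1 hr, copper sulfate is added to 700 uM final; luciferase is read 20 hr later.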
VP16 counter – inhibits Gal4-VP16 luciferase reporter, ROR gamma counter-screen; Drosophila S2 Gal4-VP16 UAS-luciferase, luminescence, 20 h; Potency, µM (titrated, usually from 53.6 µM), for the others: top-dose activity, negative = inhibition, usual class: inhibitors; 3.5% of 310,000 active; AID 2546;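 also: Gal4-VP16 expression switched on by copper sulfate through the metallothionein promoter; nearly all actives have a fitted effect of over 50% in size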
B2AR arrestin – beta2AR (human) beta-arrestin recruitment activity. P07550. 0.02% of 330,000 active. Potency, µM (titrated, usually from 46.1 µM), without a hit: top-dose activation, usual class: activators. beta-arrestin recruitment to beta2AR, cell-based reporter;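 also: 0% = DMSO controls and full agonism = EC100 isoproterenol or metaproterenol; nearly all actives have a fitted effect of over 65% in size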
NPSR antagonist – neuropeptide S receptor (human) antagonism, cAMP; Q6W5P4; CHO-NPSR cells, cAMP TR-FRET, antagonist mode; Potency, µM (titrated, usually from 38.3 µM), without a hit: top-dose activity change, negative = inhibition, most hits filed as inhibitors; 1% of 220,000 active; also: nearly all actives have a fitted effect of over 50% in size
Target sequence (Q6W5P4 whole entry, looked up): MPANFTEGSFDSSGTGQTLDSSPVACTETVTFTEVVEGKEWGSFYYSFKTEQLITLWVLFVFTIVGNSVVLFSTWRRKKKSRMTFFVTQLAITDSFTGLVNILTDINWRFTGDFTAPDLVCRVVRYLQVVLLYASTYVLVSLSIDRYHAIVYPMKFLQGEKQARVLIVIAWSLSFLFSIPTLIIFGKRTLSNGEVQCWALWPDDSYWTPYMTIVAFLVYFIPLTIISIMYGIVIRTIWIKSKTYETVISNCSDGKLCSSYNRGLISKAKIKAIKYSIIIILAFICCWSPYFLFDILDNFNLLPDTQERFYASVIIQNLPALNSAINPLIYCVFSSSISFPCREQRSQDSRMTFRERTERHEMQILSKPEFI
* marks the source's active call; other numbers are inactive results; ? = inconclusive; nt = no result shown; [ ] = dose if it differs, or a comment. The list is not random: actives were taken first. Their share in the collection is about 5.7%. Calls follow the shape of the dose curve; as a rule, active = well fitted curve in the direction sought with a large enough effect; inconclusive = small, poorly fitted or top-dose-only effect, or another doubt; inactive = no such curve, though single readings can be large; an effect the other way counts as inactive or inconclusive. Unless noted, % is scaled to controls: 0 for no effect and ±100 for the full control effect; potency is read from the fitted curve at half-maximal effect.

SMILES	RORg inh	VP16 counter	B2AR arrestin	NPSR antagonist
CC1(C)C(=O)NC2=C1C(=O)C(=O)c1ccccc12	1.41µM*	2.82µM*	nt	nt
O=C(c1ccccn1)c1conc1C(=O)c1ccc(Br)cc1	12.6µM*	?	0.2%	-17.4%[46.1 µM]
Cc1ccccc1C1C(C#N)=C2N=C(N)c3c(sc4c3CCCCC4)N2C2=C1C(=O)CC(C)(C)C2 (stereo not drawn)	12.6µM*	?	-1.3%	?
Brc1cccc(Cn2c(-c3cncs3)nc3ccccc32)c1	8.91µM*	8.91µM*	-0.5%	-11.3%[46.1 µM]
NC(=O)C(=O)O	nt	nt	nt	-6.9%[46.1 µM]
N/C(=N/O)c1nc(N2CCCC2)nc(N(c2ccccc2)c2ccccc2)n1	8.91µM*	15.0%[0.365 µM]	0.1%	-22.6%[46.1 µM]
CCOc1ccc(/C=N/NC(=O)C(=O)NCc2ccco2)cc1	-29.5%	4.6%	-0.6%	-4.5%[46.1 µM]
O=C(N/N=C/c1cc2cc3c(cc2nc1Cl)OCCO3)c1ccccc1O	?	?	0.1%	-27.5%
CCc1c(C(=O)N/N=C/c2cccs2)nnn1-c1nonc1N	12.6µM*	?	0.7%	nt
CC(C)CN(C[C@@H](O)[C@H](Cc1ccccc1)NC(=O)O[C@H]1CO[C@H]2OCC[C@H]21)S(=O)(=O)c1ccc(N)cc1	37.6%	-0.6%	nt	nt
Cc1onc(-c2c(Cl)cccc2Cl)c1-c1nnc(-c2ccc(Cl)cc2)o1	-14.8%	?	0.2%	?
CC(=O)OC[C@@H]1O[C@H](CCO/N=C(\C)CCN2CCCc3nc(C)c(C)cc32)C=C[C@@H]1OC(C)=O	3.6%[10 µM]	5.1%[10 µM]	nt	nt
O=C(Nc1ccncc1)C1(c2ccccc2)CCCC1	12.3%	-11.2%	-0.6%	?
CCC(=O)Nc1nc2ccccc2n1CCN(CC)CC	?	-12.2%	0.0%	9.3%[46.1 µM]
S=C(NCc1ccco1)N/N=C/c1ccc(Cl)cc1	2.51µM*	5.62µM*	0.4%	-30.8%
Cc1ccc(NC(=O)c2cc(S(=O)(=O)N(C)C)ccc2N2CCCC2)cc1F	nt	nt	-0.3%	nt
CCOC(=O)c1ccc(CNC(=O)c2cc(C(C)(C)C)oc2C)o1	6.31µM*	?	0.1%	-14.8%[46.1 µM]
S=C(NC1CCCC1)N1CCN(c2cccc(Cl)c2)CC1	11.2µM*	-25.4%	-0.3%	-15.4%
CC(=O)Nc1nc2cc3c(cc2s1)OCO3	22.0%	-0.5%	0.2%	-3.4%[46.1 µM]
CC(=O)NC(=S)c1c(N)n(Cc2ccccc2)c(=O)n(C)c1=O	2.82µM*	2.82µM*	0.1%	-10.4%[46.1 µM]
COC(=O)NC(c1cccc(F)c1)C(C(C)=O)C(=O)OC (stereo not drawn)	-4.9%[10 µM]	-7.3%[10 µM]	nt	nt
COc1ccc2c(CCNC(=O)c3ccc([N+](=O)[O-])cc3)c[nH]c2c1	11.2%	-6.9%[10 µM]	0.5%	-11.3%
COc1ccccc1CNC(=O)[C@@H](NC(=O)C1CCN(C(=O)[C@@H]2CCCN2C(=O)OC(C)(C)C)CC1)C(C)C	7.94µM*	11.8%	-0.2%	nt
Cc1cc(Cl)ccc1OCc1nc(-c2ccc(O)cc2)n[nH]1	?	4.47µM*	-0.5%	-19.8%[46.1 µM]
CS(=O)(=O)c1cccc(-c2nnc(NC(=O)C3=COCCO3)o2)c1	nt	nt	0.9%	nt
SMILES	RORg inh	VP16 counter	B2AR arrestin	NPSR antagonist
COc1ccc(/C=N/NC(=O)c2cccnc2)cc1CN1CCCc2ccccc21	10µM*	-29.4%	-0.3%	-43.2%
COc1ccc(-c2csc3nc(C)nc(N4CCN(c5ccc(C(C)=O)cc5)CC4)c23)cc1OC	0.3%	0.6%	0.1%	-44.4%
CC(C)(C)N/N=C/c1cc(Cl)cc([N+](=O)[O-])c1O	-10.1%	2.3%	-0.3%	-19.0%
CC1(OC(=O)c2ccco2)C(=O)C2=COC(C3CC3)=CC2=C(Br)C1=O (stereo not drawn)	-5.3%	0.9%	nt	nt
CC(C)c1ccc(C2C3CSCC=C3C(C#N)=C(N)C2(C#N)C#N)cc1 (stereo not drawn)	?	-27.4%	0.1%	10µM*
COCC1=C2c3ccccc3[C@H](C[N+](=O)[O-])C(C(=O)OC)(C(=O)OC)CC2C2C(=O)N(c3ccccc3)C(=O)C2C1 (stereo partly drawn)	-11.2%	4.2%	nt	nt
c1ccc2[nH]c(CSc3nc4ccccc4s3)nc2c1	20µM*	?	0.1%	-9.8%[46.1 µM]
Cc1ccc(S(=O)(=O)N[C@@H](Cc2ccccc2)C(=O)CCl)cc1	?	15.8µM*	0.4%	20µM*
O=C(/C=C/c1ccccc1)c1ccc(O[C@H]2OC(CO)C(O)C(O)C2O)cc1O (stereo partly drawn)	?	0.1%	nt	nt
COc1ccc(C(=O)NNC2=Nc3cccc4cccc2c34)cc1	0.562µM*	?	3.0%	-20.6%
Cc1ccc(-c2c(C(=O)NNC(=S)NCC3CCCO3)csc2C)cc1 (stereo not drawn)	?	2.9%	-0.7%	-19.7%
O=C(/C=C\Nc1ccccc1Br)c1ccc2c(c1)OCO2	5.01µM*	?	-0.2%	-13.6%
Cc1cnc(NC(=O)CSc2ncc(-c3ccccc3)n2Cc2ccco2)s1	11.2µM*	-28.8%	0.4%	-25.4%[46.1 µM]
CC(C)(C)OC(=O)NCCCC[C@H](NC(=O)c1[nH]cnc1C(=O)N[C@@H](Cc1ccccc1)C(=O)OC(C)(C)C)C(=O)OC(C)(C)C	7.94µM*	?	0.1%	-59.4%
CCOC(=O)c1cnc(SSc2ncc(C(=O)OCC)c(N)n2)nc1N	10µM*	11.2µM*	-0.4%	nt
O=C1NC[C@@H](Cc2ccc(O)cc2)N(CCc2cccc3ccccc23)C1=O	26.0%	-13.0%	0.2%	-5.0%
CC(=O)Nc1ccc(-c2csc(NNC(=O)c3ccccc3)n2)cc1	8.91µM*	-3.9%	0.0%	15.9%
O=C(c1cccc(F)c1)N1CCC2(CC1)CN(c1ncccn1)C2	6.9%	-2.7%	nt	nt
Cc1nc(C(=O)NNC(=O)c2c(-c3c(Cl)cccc3Cl)noc2C)cs1	2.82µM*	8.91µM*	-0.6%	1.9%
N#C/C(=C1\C(=O)Nc2c(Cl)cc(Cl)cc21)c1nnc2n1CCCCC2	15.8µM*	?	-0.3%	10.4%[46.1 µM]
COc1ccc(C)cc1NS(=O)(=O)c1ccc(-c2cnc(C3CC3)o2)cc1	34.4%	17.8µM*	-0.1%	nt
COc1ccc(NC(=O)NNC(=O)C(C)Oc2ccc(C(C)C)cc2)c(OC)c1 (stereo not drawn)	20µM*	?	0.5%	nt
C=CCNC(=S)NNC(=O)COc1ccc2cc(Br)ccc2c1	3.16µM*	?	-0.2%	-6.8%
C=CCN(CC=C)c1ccc(N2C(=O)C3CCCCC3C2=O)cc1[N+](=O)[O-] (stereo not drawn)	-35.1%	22.4µM*	-0.1%	-4.8%
CC(=O)OCC(NC(=O)C(C)NC(=O)OC(C)(C)C)C1OC(n2ccc(=O)[nH]c2=O)C(OC(C)=O)C1OC(C)=O (stereo not drawn)	30.6%	-4.7%	nt	nt
SMILES	RORg inh	VP16 counter	B2AR arrestin	NPSR antagonist
O=C(NC(=S)N1CCN(C(c2ccccc2)c2ccccc2)CC1)c1ccc(S(=O)(=O)N2CCOCC2)cc1	0.316µM*	0.0282µM*	0.2%	3.5%
CC1=CC(C)(C)n2c(O)c(N=NC(N)=S)c3cc(C)cc1c32	0.794µM*	1.78µM*	-0.5%	32.5%
CCc1cccc(CC)c1NC(=S)Nc1ccccc1	12.6µM*	?	0.3%	16.0%
CC(C)C1=NN2C(=N)CC(=O)N=C2S1	-23.7%	-0.9%	0.4%	-7.8%[46.1 µM]
CCOC(=O)c1c(C(C)(C)C)oc2ccc(O)cc12	-33.1%	15.8µM*	-0.2%	-12.9%[46.1 µM]
O=C(Nc1cccc(Cl)c1)ON=C1c2ccccc2-c2ccccc21	15.8%	-0.6%	0.3%	15.6%[46.1 µM]
CC(C)CNC(=O)c1cc(S(=O)(=O)N2CCOCC2)ccc1N1CCCC1	-19.1%	6.9%	0.3%	nt
O=P(O)(O)C(O)(Cn1ccnc1)P(=O)(O)O	4.7%	-1.4%	nt	nt
Oc1ccc(Br)cc1C=Nc1ccc(Cl)cc1	-37.8%	3.8%	0.0%	-12.7%
CCC(C)n1c(=S)[nH]c2c(sc3ccc([N+](=O)[O-])cc32)c1=O (stereo not drawn)	0.631µM*	1.26µM*	0.1%	-11.4%

High-throughput results (PubChem)
